# Shown are actives, neighbours in structure and some others; about 1.5% of the full set was active somewhere.
# N-glyco inh: blocks N-linked glycosylation in D54 reporter cells; reporter increase, % at 12.5 µM; hit rate 0.23% among 360,000; D54 ERlucT glycosylation luciferase reporter, 24 h; percent of 100 nM tunicamycin response;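 active means mean luciferase reporter signal, scaled so untreated is 0 and the glycosylation-blocking control 100, at or above a set limit in every replicate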;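 further: luciferase carries N-glycosylation sites so blocking glycosylation raises the light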
# RAD54 branch: RAD54 (human) branch migration inhibition; AID 602329; inhibition, % at 10.4 µM; Q92698; hit rate 0.14% among 360,000; RAD54 Holliday junction branch migration, FAM/BHQ fluorescence;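 active means mean normalized replicate activity at least 40 and at least half of replicates scoring 40 or more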;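 further: inhibitors cause a drop in the FAM fluorescence signal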
# dFosB activator: activators of mouse delta FosB homodimer | hit rate 0.99% among 340,000 | AID 493131 | activation, % at 25 µM | purified delta FosB, TAMRA-CDK5 oligo fluorescence polarization; percent of positive-control signal above neutral wells | P13346;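 active means mean activation above about 17%, with every replicate also reaching it, limit read from the data, passing the limit was not always enough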
# Target sequence (P13346 whole entry, looked up): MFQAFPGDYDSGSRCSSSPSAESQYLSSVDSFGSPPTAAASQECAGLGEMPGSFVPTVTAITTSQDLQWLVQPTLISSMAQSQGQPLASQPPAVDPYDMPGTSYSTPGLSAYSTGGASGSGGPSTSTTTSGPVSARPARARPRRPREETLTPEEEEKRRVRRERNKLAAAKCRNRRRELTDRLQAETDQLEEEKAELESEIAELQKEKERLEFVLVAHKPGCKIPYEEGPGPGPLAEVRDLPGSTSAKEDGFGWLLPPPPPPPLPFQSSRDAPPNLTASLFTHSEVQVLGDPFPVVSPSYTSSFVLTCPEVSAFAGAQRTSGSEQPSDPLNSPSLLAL
# PvdQ acylase: P. aeruginosa PvdQ acylase inhibition; hit rate 0.063% among 340,000; purified PvdQ acylase, fluorescence plate reader; AID 488965; inhibition, % at 10 µM; in the data active means inhibition above about 30%, passing the limit was not always enough
# RAD52 inh: inhibitors of human RAD52 DNA annealing. AID 651710. recombinant RAD52 DNA annealing, FRET fluorescence. P43351. hit rate 0.46% among 360,000. inhibition, % at 18.7 µM;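 active means every replicate showing at least 50% inhibition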
# CFTR F508del cor: correctors of CFTR F508del function in bronchial epithelial cells. hit rate 0.36% among 350,000. CFBE cells, YFP halide quenching; stimulated with forskolin plus potentiator P3; % fluorescence drop versus neutral controls. activity (quench increase), % at 7.58 µM. AID 720511;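 active means mean added fluorescence quench of at least 8% versus neutral control, with both replicates also reaching 8%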;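 further: cells transiently co-express mutant CFTR-F508del with the halide-sensitive YFP; corrector assay measuring rescue of mutant channel to the surface after 24 h compound exposure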
# A number is an active result; - = inactive; . = not tested or not shown; ! = not confirmed by another sample.
SMILES,N-glyco inh,RAD54 branch,dFosB activator,PvdQ acylase,RAD52 inh,CFTR F508del cor
CC(C)NC(=O)N(C)C[C@H]1OCCCC[C@H](C)Oc2ccc(NC(=O)c3ccccc3)cc2C(=O)N([C@@H](C)CO)C[C@@H]1C,.,-,.,.,-,-
C[C@H]1CN([C@@H](C)CO)S(=O)(=O)c2ccc(-c3cncnc3)cc2O[C@@H]1CN(C)Cc1ccncc1,.,-,.,.,-,-
O=C(COC(=O)c1ccc([N+](=O)[O-])o1)NC1CCCCC1,-,-,-,-,-,-
CN1c2ccc(-c3ccc(C#N)cc3)cc2[C@H]2[C@H](CCN2S(=O)(=O)c2cccc(F)c2)[C@H]1CO,.,-,.,.,-,15
COc1ccc2c3c(n(C)c2c1)[C@H](CO)NCC31CN(Cc2ccc(F)cc2)C1,.,.,.,.,61.9,-
Cc1cccc(S(=O)(=O)N2C[C@@H]3N[C@H](C2)C3c2ccc(-c3cncnc3)cc2)c1 (stereo partly specified),.,.,.,.,.,-
COc1ccc(Cl)cc1NC(=O)c1nnn(CC(=O)Nc2ccc(C)c(C)c2)c1N,-,-,125,-,-,-
COc1ccc(/C=C2/Sc3ccc(C(=O)NCCN4CCCCCC4)cc3NC2=O)cc1,-,-,82,-,-,-
CCCC(=O)Nc1ccc2c(c1)OC[C@@H](C)N(C(=O)CN(C)C)C[C@H](C)[C@@H](OC)CN(C)C2=O,.,-,.,.,-,-
Cc1ccc(S(=O)(=O)Nc2ccc3c(c2)C(=O)N([C@H](C)CO)C[C@H](C)[C@@H](CN(C)Cc2ccccc2)OCCCC[C@@H](C)O3)cc1,.,-,.,.,.,-
Cc1ccc(NC(=O)c2sc3ncn(CC(=O)N4CCN(c5ccccn5)CC4)c(=O)c3c2C)cc1F,-,-,-,-,-,-
O=c1[nH]c2ccccc2c2nc(-c3cccc(S(=O)(=O)N4CCCC4)c3)nn12,-,-,52.8,-,-,-
Cn1cnc([N+](=O)[O-])c1Oc1ccc2ccccc2c1,47,.,-,-,.,.
CN1C(=O)c2cc(NC(=O)c3ccc(F)cc3)ccc2OC[C@@H]2O[C@@H](CC(=O)NC3CCC3)CC[C@H]21,.,-,.,.,-,-
CCOC(=O)c1sc2nc(Cc3ccc(Cl)cc3)[nH]c(=S)c2c1C,-,.,-,-,-,11.9
C[C@@H]1CN([C@@H](C)CO)C(=O)c2cc(-c3ccc(F)cc3)cnc2O[C@H]1CN(C)CC1CCCC1,.,-,.,.,-,-
Cc1cc(NC(=O)c2ccc([N+](=O)[O-])cc2Cl)no1,-,-,-,40.3,-,-
CN(C)/N=C/c1ccc(Sc2ccc([N+](=O)[O-])cc2[N+](=O)[O-])o1,26.7,.,-,-,.,.
CC(C)C#Cc1ccc2c(c1)O[C@H](CN(C)C(=O)c1cccc(F)c1)[C@H](C)CN([C@@H](C)CO)S2(=O)=O,.,-,.,.,-,-
CC(=O)N(C)C[C@@H]1Oc2ncc(-c3ccccc3C)cc2C(=O)N([C@H](C)CO)C[C@H]1C,.,-,.,.,-,-
O=C(C[C@@H]1C=C[C@@H](NC(=O)C2CCC2)[C@@H](CO)O1)NCc1ccncc1,.,-,.,.,-,-
O=C(/C=C/c1ccccc1)c1ccc2c3c(cccc13)CC2,46.6,.,-,-,.,.
CO[C@H]1CC[C@H]2CCOc3ccc(C#N)cc3C(=O)N(C)[C@@H](C)C(=O)N(C)C[C@H]1O2,.,-,.,.,-,.
CC(=NNC(=O)c1ccncc1)c1ccc2ccccc2c1O,-,.,-,-,-,24.7
COC(=O)c1cn(NC(=O)c2cc([N+](=O)[O-])ccc2F)c(=O)c2ccccc12,-,.,-,-,-,8.7
SMILES,N-glyco inh,RAD54 branch,dFosB activator,PvdQ acylase,RAD52 inh,CFTR F508del cor
Cc1c2cc[n+](CCN3CCCCC3)cc2c(C)c2c1[nH]c1ccc(O)cc12,-,.,89,-,.,.
C[C@@H]1CCCCO[C@@H](CN(C)CC2CCCCC2)[C@H](C)CN([C@@H](C)CO)C(=O)c2cc(NC(=O)Nc3ccccc3)ccc2O1,.,-,.,.,-,-
O=C1NC(=O)c2cc(Br)cc3cccc1c23,-,.,-,-,-,-
COc1ccc(S(=O)(=O)N(C)C[C@@H]2Oc3c(NS(=O)(=O)c4ccc(C)cc4)cccc3C(=O)N([C@H](C)CO)C[C@H]2C)cc1,.,.,.,.,-,-
COc1cccc(/C=C2\SC(=S)N(CCC(=O)NCCc3ccc(O)cc3)C2=O)c1,-,-,-,-,-,-
O=C(NCCN1C(=O)S/C(=C\c2ccc(OC(F)F)cc2)C1=O)c1cnccn1,-,.,-,-,-,13
Cc1nc2nc(C)n(CCN3CCOCC3)c(=O)c2c(-c2cccc([N+](=O)[O-])c2)c1C(=O)CCCCCCCCCCN1CCC(c2ccccc2)(c2ccccc2)CC1,-,.,37,-,97,-
O=C(CC(F)(F)F)N1C[C@@H]2[C@H](c3ccccc31)[C@@H](CO)N2C(=O)C1CC1,.,-,.,.,-,-
CCC(=O)N(C)C[C@H]1Oc2cc(C3=CCCCC3)ccc2S(=O)(=O)N([C@@H](C)CO)C[C@H]1C,.,.,.,.,.,-
O=C(C[C@@H]1CC[C@H]2[C@@H](COC[C@@H](O)CN2Cc2cccc(Cl)c2)O1)NCc1cccc(F)c1,.,-,.,.,-,-
CCNC(=O)C[C@H]1CC[C@H](NC(=O)C2CCC2)[C@H](CO)O1,.,-,.,.,-,-
CN(C)CCCN1c2ccccc2Sc2ccccc21,-,-,-,-,-,11
COc1ccc(S(=O)(=O)N[C@@H]2CC[C@@H](CC(=O)NCc3ccccc3F)O[C@H]2CO)cc1,.,-,.,.,-,-
C[C@H](CO)N1C[C@H](C)[C@H](CN(C)CC2CCOCC2)Oc2ncc(-c3cccc(F)c3)cc2C1=O,.,-,.,.,-,-
O=C1CCC(CCc2nc3ccccc3[nH]2)(c2ccccc2)C(=O)N1 (stereo unspecified),-,-,-,-,-,11.0
O=S(=O)(c1ccc(F)cc1)N1C[C@@H]2N[C@H](C1)C2c1ccc(-c2ccc(F)cc2)cc1 (stereo partly specified),.,.,.,.,87.1!,-
O=c1oc2ccccc2c(Nc2cc3ccccc3cc2O)c1[N+](=O)[O-],-,.,-,-,-,8.5
COc1ccc2c3c(n(C)c2c1)[C@H](CO)NCC31CN(CC2CC2)C1,.,.,.,.,61.7,-
CCCOc1ccc(C(=O)CCC(=O)OCC(=O)Nc2cccc(S(N)(=O)=O)c2)cc1,-,-,-,49,-,-
COc1cccc(NC(=O)CC2Oc3ccccc3NC2=O)c1 (stereo unspecified),-,-,-,-,-,-
CCCN(C(=O)Cc1coc2cc(C)c(C)cc12)c1c(N)n(Cc2ccccc2)c(=O)[nH]c1=O,-,.,-,-,-,-
Cn1cnc([N+](=O)[O-])c1Sc1nc2ccccc2[nH]1,29,-,.,.,-,-
CC(=O)NC(c1ccco1)c1ccc2cccnc2c1O (stereo unspecified),-,-,-,-,-,.
